The supplement of paper PMC8387472

Key:
Conditions in all cases: mESC; 2uM; 72 h treatment, harvest day 5
[1] = compound: O=c1cc(N2CCOCC2)oc2c(-c3ccc4c(c3)OCCO4)csc12; assay: fraction of edited reads among all mapped reads; higher = more Cas9 editing
Mercaptopurine (6-MP) = compound: S=c1[nH]cnc2nc[nH]c12 [Mercaptopurine (6-MP)]; assay: as above
[2] = compound: S=c1nc[nH]c2nc[nH]c12 [6-Mercaptopurine (6-MP) Monohydrate]; assay: as above
[3] = compound: CC(=O)O/N=C1\C(=O)N(Cc2cc(Cl)ccc2Cl)c2ccc(Cl)cc21; assay: fraction of microhomology deletions among edited reads; higher = more MH deletions
[4] = compound: CC(C)(C#N)c1ccc(N2C(=O)OCc3cnc4ccc(-c5cnc6ccccc6c5)cc4c32)cc1; assay: as above
[5] = compound: CCCCOc1c(C(=O)c2c(F)cc(C)cc2F)c[nH]c2nncc1-2; assay: as above
[6] = compound: CCN1CCN(CC(=O)Nc2ccc(-c3cccc4c(=O)cc(N5CCOCC5)oc34)c3sc4ccccc4c23)CC1; assay: as above
[7] = compound: CCc1c2c(nc3ccc(OC(=O)N4CCC(N5CCCCC5)CC4)cc13)-c1cc3c(c(=O)n1C2)COC(=O)[C@]3(O)CC [Irinotecan HCl Trihydrate]; assay: as above
[8] = compound: CCn1c(=O)c(-c2ccc(Cl)cc2Cl)cc2cnc(Nc3ccc(N4CCNCC4)c(F)c3)nc21; assay: as above
[9] = compound: CNc1ccc([N+](=O)[O-])c(Nc2ccc3[nH]ncc3c2)n1; assay: as above
Rifapentine = compound: CO[C@H]1/C=C/O[C@@]2(C)Oc3c(C)c(O)c4c(O)c(c(/C=N/N5CCN(C6CCCC6)CC5)c(O)c4c3C2=O)NC(=O)/C(C)=C\C=C\[C@H](C)[C@H](O)[C@@H](C)[C@@H](O)[C@@H](C)[C@H](OC(C)=O)[C@@H]1C [Rifapentine]; assay: as above
[10] = compound: COc1ccccc1-c1cc(Nc2cccc(CS(N)(=O)=O)c2)ncn1; assay: as above
[11] = compound: C[C@@H]1CN(CC(=O)Nc2ccc3c(c2)Cc2cccc(-c4cc(=O)cc(N5CCOCC5)o4)c2S3)C[C@H](C)O1; assay: as above
[12] = compound: Cc1cc(C)nc(SCC(=O)Nc2ncc(Cc3cccc4ccccc34)s2)n1; assay: as above
[13] = compound: Cc1cccc(CC(=O)N2CCc3c2ccc(-c2cn(C)c4ncnc(N)c24)c3F)n1; assay: as above
[14] = compound: NC(=O)c1ccc2nc(-c3ccc(Oc4ccc(Cl)cc4)cc3)[nH]c2c1 [Chk 2 inhibitor II (BML-277)]; assay: as above
Tucidinostat (Chidamide) = compound: Nc1cc(F)ccc1NC(=O)c1ccc(CNC(=O)/C=C/c2cccnc2)cc1 [Tucidinostat (Chidamide)]; assay: as above
Pemetrexed = compound: Nc1nc2[nH]cc(CCc3ccc(C(=O)N[C@@H](CCC(=O)O)C(=O)O)cc3)c2c(=O)[nH]1 [Pemetrexed]; assay: as above
[15] = compound: Nc1ncnc2c1c(-c1cnc3[nH]ccc3c1)nn2C1CCCC1; assay: as above
[16] = compound: O=C(c1cccc(Cl)c1F)N1CCN(Cc2cccc(Nc3nccs3)n2)CC1; assay: as above

Target	fraction of edited reads among all mapped reads [1]	fraction of edited reads among all mapped reads (Mercaptopurine (6-MP))	fraction of edited reads among all mapped reads [2]	fraction of microhomology deletions among edited reads [3]	fraction of microhomology deletions among edited reads [4]	fraction of microhomology deletions among edited reads [5]	fraction of microhomology deletions among edited reads [6]	fraction of microhomology deletions among edited reads [7]	fraction of microhomology deletions among edited reads [8]	fraction of microhomology deletions among edited reads [9]	fraction of microhomology deletions among edited reads (Rifapentine)	fraction of microhomology deletions among edited reads [10]	fraction of microhomology deletions among edited reads [11]	fraction of microhomology deletions among edited reads [12]	fraction of microhomology deletions among edited reads [13]	fraction of microhomology deletions among edited reads [14]	fraction of microhomology deletions among edited reads (Tucidinostat (Chidamide))	fraction of microhomology deletions among edited reads (Pemetrexed)	fraction of microhomology deletions among edited reads [15]	fraction of microhomology deletions among edited reads [16]
38.0 (DMSO control at this site: 1-bp insertion 0.063, MH deletion 0.487, edited 0.17) GGGCTGGGTGCTAAAATGAGGAGCTCCAAGAAGACTGAGGTGAACCTGGAGGCCCCTGAGC	0.0925	0.193	0.157	0.497	0.485	0.505	0.546	0.488	0.513	0.501	0.507	0.46	0.441	0.483	0.495	0.495	0.458	0.548	0.432	0.439
22.0 (DMSO control at this site: 1-bp insertion 0.573, MH deletion 0.229, edited 0.045) CTGATGGTTGAAGGATTTAGCCGGGGTCCTAGACGCCGGGGTCCTAGACGAAAGGGCCACG	0.0255	0.0686	0.0558	0.159	0.162	0.122	0.296	0.125	0.168	0.117	0.142	0.163	0.0591	0.188	0.0873	0.201	0.209	0.267		0.0524
25.0 (DMSO control at this site: 1-bp insertion 0.017, MH deletion 0.774, edited 0.143) GGGCCTGAATGGTGTGGACATCTACTCGCTGGTGAGCTGGTGACTGAAAACATTCAGTGGC	0.105	0.193	0.126	0.806	0.772	0.766	0.787	0.759	0.783	0.778	0.792	0.747	0.648	0.772	0.759	0.767	0.723	0.744	0.784	0.769
32.0 (DMSO control at this site: 1-bp insertion 0.03, MH deletion 0.85, edited 0.898) AGAAGTCCAGGATCAGGGGGACTGGGGTCGGGAGGGTGGGGCAGGAAGGAAGCCAGAATCA	0.84	0.906	0.874	0.93	0.904	0.914	0.912	0.901	0.905	0.895	0.91	0.93	0.896	0.908	0.897	0.918	0.904	0.928	0.886	0.926
44.0 (DMSO control at this site: 1-bp insertion 0.181, MH deletion 0.512, edited 0.123) ACACATACCTTCTTCGAGGCAGCCAGCATGATGAGACAGGTCTCCCACAAACACATCGTGT	0.091	0.173	0.13	0.553	0.526	0.528	0.637	0.469	0.547	0.506	0.531	0.451	0.295	0.506	0.384	0.539	0.491	0.583	0.479	0.486
26.0 (DMSO control at this site: 1-bp insertion 0.518, MH deletion 0.262, edited 0.026) AGGGCGCGCCCCACGCACTCTGCGGCAAGTCCCTCTGCGGCAAGTCCTCGGCCCGGAAGAC	0.0106	0.04	0.0282	0.289	0.324	0.27	0.54	0.29	0.331	0.256	0.272	0.295	0.115	0.281	0.301	0.302	0.278	0.44	0.201	0.275
46.0 TTAAGAGCAATGTTCACGCAACTTGAAATTATATCTGTGGTCTTCAAATTGTCTTTTGTCA			0.0652		0.597	0.422				0.376	0.417						0.327	0.431	0.497	
42.0 (DMSO control at this site: 1-bp insertion 0.145, MH deletion 0.655, edited 0.132) GGGCTAAACCTATGAGCACAGTAGAACTAAGGGTGGGTGGTGTAGCTAAAGAACTTGACCA	0.0994	0.171	0.109	0.699	0.678	0.696	0.734	0.672	0.706	0.633	0.683	0.653	0.384	0.667	0.682	0.634	0.607	0.634	0.571	0.62
16.0 (DMSO control at this site: 1-bp insertion 0.172, MH deletion 0.29, edited 0.05) CGGACTGCACACATGGGTAGGATCGTGCACGCGAGGTAGGATCGTGCACGCGAAGTTATTC	0.0306	0.0811	0.0574	0.319	0.293	0.294	0.34	0.252	0.308	0.252	0.319	0.282	0.12	0.275	0.281	0.254	0.302	0.279	0.198	0.256
45.0 (DMSO control at this site: 1-bp insertion 0.017, MH deletion 0.666, edited 0.101) TTACACAGCATGAACTGCTAGGTGATGATGTCAGATTCGGTTTTACTAACTTCTCCAAAAA	0.0613	0.128	0.092	0.623	0.655	0.62	0.654	0.631	0.655	0.622	0.624	0.614	0.515	0.608	0.655	0.617	0.624	0.574	0.54	0.598
47.0 (DMSO control at this site: 1-bp insertion 0.095, MH deletion 0.585, edited 0.118) GAGTGGTCCCGAGCCAGGAACTGTGTGTGTTGCAGGGGGGCAGTAACTCCCCAACTCCCTC	0.0673	0.143	0.101	0.564	0.539	0.518	0.62	0.473	0.597	0.542	0.57	0.469	0.319	0.528	0.477	0.494	0.442	0.503	0.389	0.453
2.0 (DMSO control at this site: 1-bp insertion 0.364, MH deletion 0.356, edited 0.125) GGTGCCCCCGAGACCTACGCGAACCGAAATCGATGTCCGGTGCGCAAGCAGGGCTGGCGTC	0.0694	0.166	0.112	0.422	0.343	0.375	0.513	0.414	0.384	0.345	0.417	0.327	0.123	0.378	0.3	0.397	0.303	0.408	0.262	0.256
18.0 (DMSO control at this site: 1-bp insertion 0.114, MH deletion 0.789, edited 0.094) GCGCAAGTGCATAAGTTTTTCTTAAGGCGTGCCTTTAAGGCGTGCCTTTGTCGGTCCTGGA	0.0717	0.112	0.0789	0.794	0.798	0.787	0.866	0.789	0.794	0.793	0.805	0.779	0.683	0.791	0.755	0.812	0.797	0.78	0.768	0.777
40.0 (DMSO control at this site: 1-bp insertion 0.072, MH deletion 0.192, edited 0.189) GCGAATCAACTGTTCAACAACAGCAGCAGCCACCTGGAGGACTACAGTGGCCTGTCCGTGT	0.107	0.24	0.175	0.2	0.177	0.179	0.26	0.196	0.21	0.184	0.211	0.146	0.0486	0.173	0.156	0.181	0.145	0.169	0.139	0.137
27.0 CCAGAATTAGAACATATCATCTGGACCCTTTTCCATCTGGACCCTTTTCCAGCACACCCTG	0.0389	0.0718	0.0546	0.162	0.195	0.138		0.0693		0.225	0.214	0.156		0.104			0.174		0.105	
21.0 CGATTGAGAGTCAAACGGGCCAGAAAACTCCGGGAACGGGCCAGAAAACTCCGGGGCATGG	0.0627	0.169	0.117	0.191	0.163	0.144	0.276	0.188		0.197	0.216	0.183	0.0533	0.176		0.226	0.127	0.186	0.144	
3.0 (DMSO control at this site: 1-bp insertion 0.109, MH deletion 0.149, edited 0.09) TGCTAGCGCCCCCACAAAGCGGACCAGCCAGCACTATAGGGAATAAGGCCAACTTGCACCC	0.0464	0.123	0.0926	0.225	0.161	0.199	0.266	0.222	0.226	0.188	0.188	0.178	0.0553	0.188	0.186	0.237	0.204	0.171	0.166	0.193
35.0 (DMSO control at this site: 1-bp insertion 0.01, MH deletion 0.72, edited 0.098) CCACTTTTAGAGAGGGTGAAAATCATCAGTTATCATCAGGGCAACAAATTGCTTTCTCCTA	0.0645	0.127	0.0862	0.754	0.761	0.781	0.788	0.732	0.729	0.732	0.776	0.724	0.562	0.732	0.695	0.722	0.687	0.794	0.699	0.679
